From PubChem BioAssay (NCATS) come the findings set out here.

Records with an inconclusive call do not appear. The source made the active and inactive calls. Unless noted, the call rests on the fitted dose curve; in most records, active means well fitted curve in either direction with a large enough effect (not every such curve was filed as active); inconclusive means small, poorly fitted or top-dose-only effect, or another doubt; inactive means flat fitted curve, though single readings scatter.

A short description of test [1]: AP1 Signaling Pathway (AID 357). Further: on the % scale 0 is the no-effect control and ±100 the full control effect. The settings on record: ME-180 AP-1-bla reporter, EGF-induced, beta-lactamase ratio, 5 h; at 7.69 µM (top of the series) unless noted. In short, it runs like this:
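ME-180 cells with beta-lactamase reporter under AP-1 response element, stimulated with EC50 EGF; compounds tested in titration series, 5 h at 37 °C. CCF4 substrate added 2.5 h at room temperature; 460/530 nm emission ratio gave %activity and AC50.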

Test [2] addresses Cytochrome P450 1A2 (Homo sapiens) (UniProt P05177). Kind of test: p450-cyp1a2 (AID 410; calls by dose curve; further: potency means the concentration at half of the fitted maximal effect;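 on activity change, negative = inhibition: -100% = full effect of reference inhibitor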). The essentials:
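Read-out is luminescence from luciferin produced by CYP1A2 demethylation of Luciferin-ME (100uM, at Km). Detection reagent stopped the 60 min NADPH-dependent reaction; signals were normalized to 57 uM furafylline.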

The nature of test [3]: NFAT Signaling Pathway (AID 444).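 Further: carbachol stimulus at about its EC50 of 1 µM final; on the % scale 0 is the no-effect control and ±100 the full control effect.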 The settings on record: Jurkat NFAT-bla M1, carbachol, beta-lactamase ratio, 5 h; at 7.69 µM (top of the series) unless noted. The essentials: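 Jurkat cells with NFAT-driven β-lactamase reporter and co-expressed M1 receptor, stimulated with carbachol (final 1 uM, ~EC50), compound titration, 5 h at 37 °C. CCF4 loaded 1 h at RT; 460/530 nm ratio gave %activity and AC50.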

Test [4] in a line: Stat Signaling Pathway (AID 446).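 Further: ME-180 cervical cancer cells given 40 pM IL-6 alongside compound; SIE-controlled beta-lactamase reporter measured as 460/530 nm FRET emission ratio; on the % scale 0 is the no-effect control and ±100 the full control effect.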 The settings on record: ME-180 (cervical carcinoma) SIE beta-lactamase reporter, IL-6 stimulated, 5 h; at 7.69 µM (top of the series) unless noted. The essentials: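 Compound effects on IL-6-induced STAT reporter activity were measured in ME-180 cells. After overnight culture, cells were co-treated with 40 pM IL-6 for 5 hrs before beta-lactamase substrate loading at room temperature.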

In test [5] the target is Glucocorticoid receptor (Homo sapiens) (UniProt P04150). Kind of test: GR-EFC Redistribution (AID 451; calls by dose curve; further: potency means the concentration at half of the fitted maximal effect). The settings on record: CHO-K1 GR-EFC translocation, beta-gal luminescence, 2 h. In short, it runs like this:
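CHO-K1 cells expressing nuclear EA and GR-ED fragments of b-gal; compounds titrated up to 46 uM final, 2 h at 37 C. GR nuclear translocation read as complemented b-gal luminescence after 1 h RT detection.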

For test [6], the target named is Mitogen-activated protein kinase 10 (Mus musculus) (UniProt Q61831). Kind of test: JNK3 AlphaScreen Assay (AID 530).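 Further: kinase came from lysate of stimulated human HepG2 cells; signal reports phosphorylation of biotinylated GST-cJun 1-79 at Ser73 with 10 µM ATP; on the % scale 0 is the no-effect control and ±100 the full control effect.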 The essentials:
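HepG2 lysate (IL-1b/TNFa pre-activated) + biotin-GST-cJun 1-79 + anti-pSer73 cJun; cpd titration, 15 min RT; ATP 10 uM start; Tris pH 7.6, MgCl2, DTT, vanadate; beads in EDTA buffer; AlphaScreen.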
For orientation: Bead proximity is the source of the signal in Alpha formats.

Test [7] concerns the target 3',5'-cyclic-AMP phosphodiesterase 4B (Homo sapiens) (UniProt Q07343). Nature of the test: qHTS Assay for Inhibitors of PDE-IV (AID 607; active means well fitted activation curve with a large enough effect in the main read-out, with a control signal flat, not every such curve was filed as active; further: % of control where 0% means no effect). The essentials: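 ACTOne HEK293 cells carry a modified cAMP-gated CNG channel and express endogenous PDE4; plated 1000 cells/well, compounds up to 22.9 uM final. Membrane-potential dye fluorescence (ex 535/em 590) was read; parental cells received 10 uM forskolin + 100 uM RO 20-1724.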

The nature of test [8]: qHTS Assay for Lipid Storage Modulators (AID 1519; calls by dose curve). The settings on record: Drosophila S3 cells, BODIPY lipid droplet/cell ratio, laser cytometry, cells loaded with oleic acid; for activity change, negative = inhibition: at 57.5 µM (top of the series). In short, it runs like this: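 Cells seeded at 5,000 per well were treated with compounds over a concentration series and loaded with oleic acid (400 uM, as added). Lipid droplet fluorescence (488 nm excitation, 500-530 nm channel) was read by laser-scanning cytometry and normalized to 20 uM Triacsin C.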
For orientation: In qHTS, concentration-response curves come from the screen itself.

Test [9] can be described thus: Primary qHTS for small molecule stabilizers of the endoplasmic reticulum resident proteome: Secreted ER Calcium Modulated Protein (SERCaMP) assay (AID 1508630; active means well fitted curve in the direction sought with a large enough effect; an effect the other way counts as inactive or inconclusive; further: on the % scale 0 is the no-effect control and ±100 the full control effect). In short, it runs like this: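 The SH-SY5Y reporter protocol was run at 3 concentrations up to 38.3 uM (primary) or 11 concentrations (follow-up): 16 h compound, 100 nM thapsigargin for 4 h, then extracellular luciferase luminescence.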

In test [10] the target is Glucocorticoid receptor (Homo sapiens) (UniProt P04150). Kind of test: GR-GFP Redistribution (AID 450;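 active means compounds whose dose series gives a full or clear partial fitted curve of increased nuclear translocation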; further: potency means the concentration at half of the fitted maximal effect). The settings on record: U2OS GR-GFP nuclear translocation, laser cytometry, 2 h.
Sequence of Glucocorticoid receptor (Homo sapiens) (P04150 whole entry, looked up, the tested form may be a part): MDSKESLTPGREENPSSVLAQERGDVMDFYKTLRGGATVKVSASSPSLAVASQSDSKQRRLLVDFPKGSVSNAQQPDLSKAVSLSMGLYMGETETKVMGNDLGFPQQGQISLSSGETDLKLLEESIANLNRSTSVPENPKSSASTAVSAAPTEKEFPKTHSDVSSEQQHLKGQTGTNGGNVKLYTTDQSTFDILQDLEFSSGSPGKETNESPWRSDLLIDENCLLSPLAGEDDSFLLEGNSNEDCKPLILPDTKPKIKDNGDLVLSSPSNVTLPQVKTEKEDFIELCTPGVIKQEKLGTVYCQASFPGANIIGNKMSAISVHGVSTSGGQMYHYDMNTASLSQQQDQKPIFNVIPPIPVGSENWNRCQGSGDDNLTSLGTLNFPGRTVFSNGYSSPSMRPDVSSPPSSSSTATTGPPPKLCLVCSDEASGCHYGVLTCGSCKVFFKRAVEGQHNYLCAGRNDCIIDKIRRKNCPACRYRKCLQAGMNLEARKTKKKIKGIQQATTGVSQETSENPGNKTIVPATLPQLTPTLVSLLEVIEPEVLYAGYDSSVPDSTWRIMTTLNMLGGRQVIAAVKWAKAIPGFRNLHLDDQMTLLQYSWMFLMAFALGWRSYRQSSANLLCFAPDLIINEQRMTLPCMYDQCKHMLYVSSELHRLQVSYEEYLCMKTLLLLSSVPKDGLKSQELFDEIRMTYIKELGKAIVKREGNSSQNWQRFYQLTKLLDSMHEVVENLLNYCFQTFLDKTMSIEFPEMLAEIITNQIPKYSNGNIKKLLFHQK
Test [11] has as its target Cytochrome P450 3A4 (Homo sapiens) (UniProt P08684). Kind of test: qHTS Assay for Activators of Cytochrome P450 3A4 (AID 885; active means well fitted curve in the direction sought with a large enough effect; an effect the other way counts as inactive or inconclusive; further: nearly all actives have a fitted effect of over 65% in size). The essentials: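 CYP3A4 activity: Luciferin-PPXE O-dealkylation, 25uM substrate, 200mM KPO4, RT throughout. Read-out is luciferase luminescence; higher values reflect activation.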
Test [12] in a line: Confirmation and Secondary Assay for Modulators of Hemoglobin Beta Chain Splicing at IVS2 654 locus (AID 910; active means well fitted curve in the direction sought with a large enough effect; an effect the other way counts as inactive or inconclusive;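 further: HeLa cells stably carrying EGFP split by mutant beta-globin IVS2-654 intron; % of control where 0% means no effect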). The essentials: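 HeLa cells stably expressing EGFP interrupted by β-globin IVS2-654 intron, seeded overnight in Opti-MEM/2% FCS, then treated 2 days at 37 °C. Restored splicing read as total peak GFP intensity per well by laser scanning cytometry (488 nm excitation, 500–520 nm emission); 500 nM antisense PNA as control.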

Test [13] in a line: Confirmation and Secondary Assay for Modulators of Hemoglobin Beta Chain Splicing at IVS2 705 locus (AID 930; active means well fitted curve in the direction sought with a large enough effect; an effect the other way counts as inactive or inconclusive;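 further: HeLa cells stably expressing the EGFP-705 splicing reporter; GFP fluorescence per well restored by corrected splicing of the IVS2-705 intron in EGFP; % of control where 0% means no effect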). The essentials:
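Read-out: total peak GFP fluorescence per well (488 nm excitation, 500-520 nm emission) by laser-scanning cytometry. Cells: HeLa EGFP-705 splicing reporter, 2 days compound exposure in Optimem/2% FCS.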

Where [14] appears, read: measured here: cell count channel max response.
Where [15] appears, read: measured here: lipid channel max response.

Sequence of Cytochrome P450 1A2 (Homo sapiens) (P05177 whole entry, looked up): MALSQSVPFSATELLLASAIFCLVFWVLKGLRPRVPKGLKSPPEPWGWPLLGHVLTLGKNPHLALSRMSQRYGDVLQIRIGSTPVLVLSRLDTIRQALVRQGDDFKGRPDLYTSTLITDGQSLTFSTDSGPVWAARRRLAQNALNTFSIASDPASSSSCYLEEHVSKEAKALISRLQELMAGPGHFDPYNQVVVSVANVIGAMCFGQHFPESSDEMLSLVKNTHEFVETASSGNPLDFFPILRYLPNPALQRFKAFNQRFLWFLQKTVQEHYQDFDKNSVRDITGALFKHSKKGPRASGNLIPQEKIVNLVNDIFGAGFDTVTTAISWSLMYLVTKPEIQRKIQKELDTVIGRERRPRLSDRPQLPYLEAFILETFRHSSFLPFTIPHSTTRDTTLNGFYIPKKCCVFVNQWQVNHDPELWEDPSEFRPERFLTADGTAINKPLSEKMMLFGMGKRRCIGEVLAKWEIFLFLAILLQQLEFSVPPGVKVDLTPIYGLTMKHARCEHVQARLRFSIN
Sequence of 3',5'-cyclic-AMP phosphodiesterase 4B (Homo sapiens) (Q07343 whole entry, looked up): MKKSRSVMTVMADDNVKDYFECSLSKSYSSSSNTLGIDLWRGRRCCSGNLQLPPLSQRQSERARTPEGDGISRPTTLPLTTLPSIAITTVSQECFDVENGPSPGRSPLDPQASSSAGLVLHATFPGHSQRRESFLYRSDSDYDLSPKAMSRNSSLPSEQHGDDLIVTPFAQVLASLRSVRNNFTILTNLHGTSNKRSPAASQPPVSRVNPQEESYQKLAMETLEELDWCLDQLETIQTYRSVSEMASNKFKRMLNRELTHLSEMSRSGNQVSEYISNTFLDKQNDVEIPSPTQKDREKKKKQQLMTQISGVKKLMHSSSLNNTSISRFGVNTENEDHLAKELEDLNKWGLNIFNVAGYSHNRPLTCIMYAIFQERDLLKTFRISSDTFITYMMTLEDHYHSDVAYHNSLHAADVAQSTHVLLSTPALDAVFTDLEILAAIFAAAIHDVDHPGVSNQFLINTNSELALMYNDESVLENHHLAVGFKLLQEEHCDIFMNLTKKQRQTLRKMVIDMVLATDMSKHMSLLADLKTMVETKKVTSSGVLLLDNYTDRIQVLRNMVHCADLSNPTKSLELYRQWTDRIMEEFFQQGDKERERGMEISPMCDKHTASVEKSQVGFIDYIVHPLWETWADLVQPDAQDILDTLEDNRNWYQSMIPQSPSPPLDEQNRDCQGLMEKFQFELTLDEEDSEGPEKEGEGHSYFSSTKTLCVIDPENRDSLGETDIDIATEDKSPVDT
Sequence of Cytochrome P450 3A4 (Homo sapiens) (P08684 whole entry, looked up): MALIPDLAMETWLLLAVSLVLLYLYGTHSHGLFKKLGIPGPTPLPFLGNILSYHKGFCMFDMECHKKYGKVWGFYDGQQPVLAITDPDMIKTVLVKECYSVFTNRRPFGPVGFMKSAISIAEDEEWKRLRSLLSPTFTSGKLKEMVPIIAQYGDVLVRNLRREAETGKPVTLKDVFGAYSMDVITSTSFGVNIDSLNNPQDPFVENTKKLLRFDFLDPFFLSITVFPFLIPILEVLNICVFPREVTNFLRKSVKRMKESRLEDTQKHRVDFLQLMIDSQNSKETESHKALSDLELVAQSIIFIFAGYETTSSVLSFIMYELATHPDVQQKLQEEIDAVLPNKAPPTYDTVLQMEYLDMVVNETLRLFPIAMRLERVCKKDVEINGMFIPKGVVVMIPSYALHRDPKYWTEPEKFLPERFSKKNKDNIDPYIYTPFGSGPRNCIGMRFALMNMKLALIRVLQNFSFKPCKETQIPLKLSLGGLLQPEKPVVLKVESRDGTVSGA

As to `COc1ccc(NC(=O)N2CC3(CCN(C(=O)c4csnn4)CC3)C2)cc1`, the activity change, negative = inhibition in test [1] was 20.6% (inactive); in test [3], 16.7% (inactive); in test [8], 6.22% (inactive). The Potency result in test [2], in test [6] and in test [7] was “inactive” in each case. Besides, in [4], the activity, negative = inhibition was -2.12% (inactive). In addition, the Potency in test [5] is > 46 µM (inactive). The values for the max response in [8] (setting [14]) and in test [8] (setting [15]) were 7.84% and 18.1%, respectively. The result in [9] was inactive.

Consider `Cc1cnc(CNc2nc(-c3ccc(N(C)C)cc3)nc3ccccc23)cn1`, for which the activity change, negative = inhibition in test [1] was -17% (inactive); in test [8] it was 11.9% (inactive). For the same compound, the Potency is 3.16 µM (active) in [2], > 46 µM (inactive) in [10] and > 46 µM (inactive) in test [5]. Besides, in [4], the activity, negative = inhibition was 7.71% (inactive). The Potency result in test [6], in test [7], in [11] and in [12] was “inactive” throughout. Also, the result in test [13] and in test [9] was inactive. In addition, the max response was determined as 13.6% in test [8] (setting [14]) and 26% in test [8] (setting [15]).

With `N#Cc1cccc(NC(=O)N2CC[C@@]3(CCCN(C(=O)c4ccco4)C3)C2)c1`, the activity change, negative = inhibition is -2.67% (inactive) in test [1], 3.83% (inactive) in test [3] and 6.04% (inactive) in test [8]. For the same compound, the Potency entry in test [2], in test [6], in test [7] and in test [11] was “inactive” each time. Further, the activity, negative = inhibition in test [4] is -1.84% (inactive). For the same compound, the Potency in [5] was > 46 µM (inactive). The values for the max response in [8] (setting [14]) and in [8] (setting [15]) were 4.12% and 14%, respectively. Further, in [9], the result was inactive.
